Shown are actives, neighbours in structure and some others; about 0.52% of the full set was active somewhere.
PINK1 modulator: PINK1 expression modulation; PINK1 immunofluorescence, high-content cytometry, 24 h; 410,000 tested, 0.2% active; Potency, µM (titrated, usually from 76.6 µM), most hits filed as activators; active = well fitted activation curve with a large enough effect; inconclusive = small, poorly fitted or top-dose-only effect; cell line not stated here; note: nearly all actives have a fitted effect of over 65% in size
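Readout is PINK1 immunofluorescence, quantified alongside mitochondrial, cell and nuclear markers by laser-scanning microplate cytometry. Cells from a stable line were exposed to compound titrations (5 concentrations) for 24 hours, with CCCP controls.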
TRPML1 agonist: human mucolipin-1 channel agonism | Q9GZU1 | activation, % (concentration not given with the values) | 410,000 tested, 0.12% active | TRPML1-expressing cells, Ca2+ dye fluorescence, FDSS; in the data active = activation above about 50%; inconclusive = mostly about 30% to 49%
Target sequence (Q9GZU1 whole entry, looked up): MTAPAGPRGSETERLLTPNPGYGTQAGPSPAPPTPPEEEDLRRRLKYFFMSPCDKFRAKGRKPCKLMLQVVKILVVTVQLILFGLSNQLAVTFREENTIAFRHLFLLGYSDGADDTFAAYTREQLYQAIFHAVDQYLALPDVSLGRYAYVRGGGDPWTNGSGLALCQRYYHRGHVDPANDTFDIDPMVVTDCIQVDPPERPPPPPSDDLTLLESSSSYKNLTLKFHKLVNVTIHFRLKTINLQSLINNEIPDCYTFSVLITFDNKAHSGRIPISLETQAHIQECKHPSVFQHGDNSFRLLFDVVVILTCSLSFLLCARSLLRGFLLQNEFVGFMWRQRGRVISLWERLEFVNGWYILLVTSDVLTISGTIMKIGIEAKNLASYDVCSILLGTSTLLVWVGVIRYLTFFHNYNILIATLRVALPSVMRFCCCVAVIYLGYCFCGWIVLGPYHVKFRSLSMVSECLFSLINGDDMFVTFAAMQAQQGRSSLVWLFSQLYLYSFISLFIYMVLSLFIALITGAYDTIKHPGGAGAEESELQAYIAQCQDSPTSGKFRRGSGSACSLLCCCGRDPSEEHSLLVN
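Tet-induced TRPML1-DL cells, 1,500 per well, cultured overnight, were loaded with a no-wash Ca2+ dye for 45–90 min. Calcium fluorescence was recorded on the FDSS for 110 s after compound addition, before the EC80 agonist (4 uM 54-4) was added.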
TRPML1 inh: inhibitors of human TRPML1 channel; 390,000 tested, 0.02% active; Q9GZU1; activity change, negative = inhibition, % (test concentration not listed); TRPML1-inducible cells, Ca2+ dye fluorescence, FDSS; hits give low values; inhibition of EC80 agonist-evoked calcium signal; in the data active = activity change below about -50%; inconclusive = between about -30% and that limit;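 note: stimulus is agonist 54-4 at its EC80 concentration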
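Calcium fluorescence in TRPML1-DL cells induced overnight with Tet: a 110 s read after compound pin addition, then a 110 s antagonist read after challenge with 54-4 at 4 uM final (EC80).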
Vif-A3G inh: Vif-A3G binding inhibition. Potency, µM (series often up to 46.1 µM), most hits filed as inhibitors. HeLa A3G-eYFP + Vif (tagged APOBEC3G with the HIV-1 protein that degrades it), YFP fluorescence, overnight. AID 602310. 410,000 tested, 0.076% active. Q9HC16; note: nearly all actives have a fitted effect of over 60% in size
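Read-out is eYFP fluorescence (Ex 488/Em 500-530) from Vif-expressing HeLa A3G-eYFP cells; more signal means A3G escaped Vif-mediated degradation. Cells plated overnight, compound pinned in, incubated overnight at 37 deg C.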
Vif-A3F inh: Vif-A3F binding inhibition; HeLa A3F-eYFP + Vif (tagged APOBEC3F with the HIV-1 protein that degrades it), YFP fluorescence increase; Potency, µM (top dose mostly 46.1 µM); 390,000 tested, 0.2% active; AID 602313; note: nearly all actives have a fitted effect of over 65% in size
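Fluorescence increase (Ex 488/Em 500-530) after overnight compound treatment at 37 deg C flags inhibition of Vif-driven A3F-eYFP loss in stable HeLa A3F-eYFP/Vif cells seeded overnight beforehand.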
Numbers stand for hits; – = inactive; ? = inconclusive; · = no result given. Unless noted, calls come from the whole dose curve; as a rule, active = well fitted curve in the direction sought with a large enough effect; inconclusive = small, poorly fitted or top-dose-only effect, or another doubt; inactive = no such curve, though single readings can be large; an effect the other way counts as inactive or inconclusive.

SMILES	PINK1 modulator	TRPML1 agonist	TRPML1 inh	Vif-A3G inh	Vif-A3F inh
CCOc1ccc(CCNC(=O)CN2C(=O)NC3(CCCCC3)C2=O)cc1OCC	–	–	–	–	–
c1ccc2c(Nc3ccc4c(c3)OCCO4)c3c(nc2c1)CCC3	40µM	–	–	–	–
CC1CC(C)(C)N(C(=O)CN2CCN(C)CC2)c2ccccc21 (centres undefined)	–	–	–	–	–
N=C1/C(=C\c2coc3ccc(O)cc3c2=O)C(=O)N=C2SC=CN12	–	?	–	–	–
COc1cccc(-n2c(=O)c3ccccc3n3c(=S)[nH]nc23)c1	–	–	-51	–	–
CC(C)(C)CC(C)(C)NC(=O)Nc1cccc([N+](=O)[O-])c1	14µM	–	–	–	–
O=C(c1ccccc1)c1c2c(cc3sc4ccccc4[n+]13)-c1cccc3cccc-2c13	?	54	–	6.3µM	?
O=C(NC(=S)N1CCN(c2ccccn2)CC1)c1ccccc1	–	–	–	–	22µM
O=[N+]([O-])c1ccccc1S(=O)(=O)Nc1ccc(-c2ccc(N3CCOCC3)nn2)cc1	–	–	–	–	13µM
Fc1ccc2nc3[nH]c4ccccc4c3nc2c1	–	–	–	1.4µM	?
CCc1ccc(-n2c(=O)c3ccccc3n3c(=S)[nH]nc23)cc1	–	–	–	–	–
COc1ccc(-c2n(Cc3ccccc3)c3ccccc3[n+]2Cc2ccccc2)cc1	11µM	–	–	–	–
O=c1[nH]c(/C=C/c2ccccc2F)nc2ccccc12	–	–	–	?	–
O=C(CSc1n[nH]c(-c2ccccn2)n1)Nc1ccc(F)cc1	–	–	–	–	?
CCc1c(C)nc2ncnn2c1N1CCC(C(=O)Nc2ccccc2)CC1	13µM	–	–	–	–
CC(C)S(=O)(=O)NC(=O)C1(C)CCN1C(=O)Cc1ccccc1 (centres undefined)	–	–	–	–	·
CC(C)(C)c1ccc(C(=O)Nc2cccc([N+](=O)[O-])c2)cc1	45µM	–	–	–	–
COc1ccc(C(=O)c2sc3nc(C)cc(-c4cccs4)c3c2N)cc1OC	–	52	–	?	?
Cc1ccc(CNC(=O)c2ccc(OCC3CCCO3)cc2)cc1 (centres undefined)	–	–	–	–	–
Cn1cc(/C=C/c2ccnc3ccccc23)c2ccccc21	–	–	·	10µM	·
Cc1cc(C(F)(F)F)c2c(N)c(C(=O)Nc3cc(C)on3)sc2n1	22µM	–	–	–	11µM
O=C(Nc1nc2c(Cl)cccc2s1)c1ccc(Br)o1	14µM	–	–	–	–
CCOC(=O)c1c(NC(=O)c2ccc(S(=O)(=O)N3CCC(C)CC3)cc2)sc2c1CCN(C)C2	–	?	–	?	10µM
CCCOc1ccc(CC(=O)N/N=C\c2ccc(F)cc2)cc1	–	–	–	–	–
O=C(CSc1n[nH]c(-c2ccccn2)n1)Nc1ccc(Cl)cc1	–	–	–	–	7.9µM
SMILES	PINK1 modulator	TRPML1 agonist	TRPML1 inh	Vif-A3G inh	Vif-A3F inh
CCCCc1nnc(SCC(=O)Nc2nccs2)n1C	–	–	–	–	–
CN1CCC(OC(=O)c2cc3cc(Cl)cc(Cl)c3oc2=O)CC1	–	·	·	11µM	–
CCOC(=O)N1CCN(S(=O)(=O)c2ccc(C(=O)Nc3sc4c(c3C(N)=O)CCN(CC)C4)cc2)CC1	–	–	–	?	?
Cc1cc(C)nc(Nc2nc(C(N)Cc3ccccc3)cs2)n1 (centres undefined)	–	–	–	4.5µM	·
Cn1c(CCCOc2ccc(Cl)cc2Cl)nnc1SCC(=O)Nc1nccs1	13µM	–	–	–	–
O=C(COc1cccc(F)c1)Nc1nc(-c2cccnc2)cs1	–	–	–	–	–
COc1cc2nc(/C=C/c3ccc(N(C)C)cc3)sc2cc1SC	–	120	–	?	8.9µM
CCCCn1nnnc1C(c1ccccc1)N1CCN(c2ncc(C(F)(F)F)cc2Cl)CC1 (centres undefined)	–	68	·	·	·
COc1ccc(-c2cc(-c3cccs3)nc3sc(C#N)c(N)c23)cc1	–	–	–	?	11µM
N#C/C(=C\c1ccc(-c2ccc(Cl)c(C(=O)O)c2)o1)c1nc2ccccc2[nH]1	–	–	–	?	?
Cc1ccc2c(c1)sc(-c1ccc(N(C)C)cc1)[n+]2C	?	–	–	?	22µM
Cc1ccc(NC(=O)c2ccc(NC(=O)N3CCSc4nc(C)cc(C)c43)cc2)c(Cl)c1	–	–	–	–	–
O=C(C[n+]1cc(Br)cc2ccccc21)c1ccc(Cl)cc1	14µM	–	–	–	?
CN(C)c1ccc(/C=C(\C#N)C(=O)c2ccccc2)cc1	–	72	?	–	?
Cc1oc2ncn(CC(C)C)c(=O)c2c1C(=O)NCc1cccc(Cl)c1	–	–	–	–	–
ClCC1NCC(c2ccccc2Cl)c2c1[nH]c1ccccc21 (centres undefined)	–	–	–	?	22µM
COc1cc2nc(N3CCCN(C)CC3)nc(Nc3ccncc3)c2cc1OC	–	–	·	–	·
CCOc1ccc2nc(N3C(=O)/C(=C/c4ccc(Cl)cc4)NC3=S)sc2c1	?	–	–	–	5µM
CN(C)c1ccc(C(CNC(=O)c2c(F)cccc2Cl)N2CCOCC2)cc1 (centres undefined)	–	–	–	–	–
Cc1ccc(S(=O)(=O)N(C)CCN(C)S(=O)(=O)c2ccc(C)cc2)cc1	–	–	–	–	–
CCOC(=O)N1CCN(S(=O)(=O)c2ccc(C(=O)Nc3sc4c(c3C(=O)OC)CCN(C)C4)cc2)CC1	–	–	–	?	?
COc1cccc(-c2ccc(=O)n(CC(=O)NCCN3CCOCC3)n2)c1	–	–	-63	–	–
CC1CC(C)(C)N(C(=O)CN2C(=O)c3ccccc3C2=O)c2ccccc21 (centres undefined)	·	94	–	–	–
CCCN1CCc2c(sc(NC(=O)c3ccc(S(=O)(=O)N(C)c4ccccc4)cc3)c2C(=O)NC)C1	–	–	–	22µM	?
CCCCn1nnnc1C(c1ccccc1)N1CCN(C)CC1 (centres undefined)	–	–	·	·	·
SMILES	PINK1 modulator	TRPML1 agonist	TRPML1 inh	Vif-A3G inh	Vif-A3F inh
CN(CC(=O)Nc1ccccc1C(F)(F)F)C(=O)CSc1nnc(-c2ccncc2)n1C	–	–	–	–	–
CC1(C)CC2(CCCN(CC(O)(c3ccccc3)c3ccccc3)C2)CCO1 (centres undefined)	?	–	–	–	–
CC(C)CSC1=NSC2=NC(=O)/C(=C\c3coc4ccccc4c3=O)C(=N)N12	?	?	–	?	22µM
CN(C)c1ccc(/C=C/c2nc3ccccc3c(=O)[nH]2)cc1	–	–	–	–	10µM
N#C/C(=C\c1ccc(N2CCOCC2)c([N+](=O)[O-])c1)c1nc2ccccc2[nH]1	–	–	–	–	–
CCN(CC)c1ccc(/C=C(\C#N)C(N)=O)cc1	–	–	–	–	–
O=C(c1ccccc1)N1c2nc(-c3ccco3)nn2C2(CCCCC2)[C@@H]2CCCC[C@@H]21	–	–	–	–	–
Cc1cc(C)c2c(N)c(C(=O)N/N=C/c3cccs3)sc2n1	25µM	–	–	?	?

Screens deposited in PubChem by National Center for Advancing Translational Sciences (NCATS).
